# Assay results: the supplement of paper PMC4466140
# Target: ScBbc1
# Assay: SPOT peptide array binding signal intensity (averaged, normalized) (arbitrary units (background-subtracted, floor 0; scale differs between SH3 domains)); higher = stronger binding of the SH3 domain to the peptide
# Procedure, shortened: (§1)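 Spot intensities were captured after detection with anti-GST antibody, an HRP-linked anti-mouse secondary and luminol, and quantified with Genespotter. The probes were GST-fused SH3 domains from four yeast species, produced in E. coli BL21(DE3), purified on glutathione Sepharose and incubated at 10 μg/ml overnight at 4°C on cellulose-bound synthetic 15-mer peptides with cysteines replaced by serines. Binding signal is the normalized, background-subtracted spot intensity averaged over replicates, and its arbitrary units differ between domains.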
row,Binder,SPOT peptide array binding signal intensity
1,IFLRISINFPLNYPN,59.9

# Target: ScBem1-D1
# Assay: as above
# Procedure, shortened: as §1
row,Binder,SPOT peptide array binding signal intensity
1,IFLRISINFPLNYPN,194

# Target: ScBzz1-D1
# Assay: as above
# Procedure, shortened: as §1
row,Binder,SPOT peptide array binding signal intensity
1,IFLRISINFPLNYPN,558

# Target: ScBzz1-D2
# Assay: as above
# Procedure, shortened: as §1
row,Binder,SPOT peptide array binding signal intensity
1,IFLRISINFPLNYPN,2990

# Target: ScCyk3
# Assay: as above
# Procedure, shortened: as §1
row,Binder,SPOT peptide array binding signal intensity
1,IFLRISINFPLNYPN,127

# Target: ScFus1
# Assay: as above
# Procedure, shortened: as §1
row,Binder,SPOT peptide array binding signal intensity
1,IFLRISINFPLNYPN,5050

# Target: ScHof1
# Assay: as above
# Procedure, shortened: as §1
row,Binder,SPOT peptide array binding signal intensity
1,IFLRISINFPLNYPN,30.8

# Target: ScHse1
# Assay: as above
# Procedure, shortened: as §1
row,Binder,SPOT peptide array binding signal intensity
1,IFLRISINFPLNYPN,3840

# Target: ScLsb1
# Assay: as above
# Procedure, shortened: as §1
row,Binder,SPOT peptide array binding signal intensity
1,IFLRISINFPLNYPN,12.8

# Target: ScLsb2
# Assay: as above
# Procedure, shortened: as §1
row,Binder,SPOT peptide array binding signal intensity
1,IFLRISINFPLNYPN,64

# Target: ScLsb3
# Assay: as above
# Procedure, shortened: as §1
row,Binder,SPOT peptide array binding signal intensity
1,IFLRISINFPLNYPN,1490

# Target: ScLsb4
# Assay: as above
# Procedure, shortened: as §1
row,Binder,SPOT peptide array binding signal intensity
1,IFLRISINFPLNYPN,396

# Target: ScMyo3
# Assay: as above
# Procedure, shortened: as §1
row,Binder,SPOT peptide array binding signal intensity
1,IFLRISINFPLNYPN,32.5

# Target: ScMyo5
# Assay: as above
# Procedure, shortened: as §1
row,Binder,SPOT peptide array binding signal intensity
1,IFLRISINFPLNYPN,114

# Target: ScNbp2
# Assay: as above
# Procedure, shortened: as §1
row,Binder,SPOT peptide array binding signal intensity
1,IFLRISINFPLNYPN,2820

# Target: ScPex13
# Assay: as above
# Procedure, shortened: as §1
row,Binder,SPOT peptide array binding signal intensity
1,IFLRISINFPLNYPN,516

# Target: ScRvs167
# Assay: as above
# Procedure, shortened: as §1
row,Binder,SPOT peptide array binding signal intensity
1,IFLRISINFPLNYPN,223

# Target: ScSho1
# Assay: as above
# Procedure, shortened: as §1
row,Binder,SPOT peptide array binding signal intensity
1,IFLRISINFPLNYPN,6350

# Target: ScSla1-D1-D2
# Assay: as above
# Procedure, shortened: as §1
row,Binder,SPOT peptide array binding signal intensity
1,IFLRISINFPLNYPN,880

# Target: ScSla1-D3
# Assay: as above
# Procedure, shortened: as §1
row,Binder,SPOT peptide array binding signal intensity
1,IFLRISINFPLNYPN,344

# Target: SpAbp1-D1
# Assay: as above
# Procedure, shortened: as §1
row,Binder,SPOT peptide array binding signal intensity
1,IFLRISINFPLNYPN,211

# Target: SpBbc1
# Assay: as above
# Procedure, shortened: as §1
row,Binder,SPOT peptide array binding signal intensity
1,IFLRISINFPLNYPN,238

# Target: SpBzz1-D1
# Assay: as above
# Procedure, shortened: as §1
row,Binder,SPOT peptide array binding signal intensity
1,IFLRISINFPLNYPN,1240

# Target: SpBzz1-D2
# Assay: as above
# Procedure, shortened: as §1
row,Binder,SPOT peptide array binding signal intensity
1,IFLRISINFPLNYPN,97

# Target: SpCyk3
# Assay: as above
# Procedure, shortened: as §1
row,Binder,SPOT peptide array binding signal intensity
1,IFLRISINFPLNYPN,35

# Target: SpHof1
# Assay: as above
# Procedure, shortened: as §1
row,Binder,SPOT peptide array binding signal intensity
1,IFLRISINFPLNYPN,342

# Target: SpHof1-2
# Assay: as above
# Procedure, shortened: as §1
row,Binder,SPOT peptide array binding signal intensity
1,IFLRISINFPLNYPN,157

# Target: SpHof1-3
# Assay: as above
# Procedure, shortened: as §1
row,Binder,SPOT peptide array binding signal intensity
1,IFLRISINFPLNYPN,1040

# Target: SpHse1
# Assay: as above
# Procedure, shortened: as §1
row,Binder,SPOT peptide array binding signal intensity
1,IFLRISINFPLNYPN,2240

# Target: SpLsb1
# Assay: as above
# Procedure, shortened: as §1
row,Binder,SPOT peptide array binding signal intensity
1,IFLRISINFPLNYPN,33

# Target: SpLsb4
# Assay: as above
# Procedure, shortened: as §1
row,Binder,SPOT peptide array binding signal intensity
1,IFLRISINFPLNYPN,625

# Target: SpMyo1
# Assay: as above
# Procedure, shortened: as §1
row,Binder,SPOT peptide array binding signal intensity
1,IFLRISINFPLNYPN,168

# Target: SpNbp2
# Assay: as above
# Procedure, shortened: as §1
row,Binder,SPOT peptide array binding signal intensity
1,IFLRISINFPLNYPN,1680

# Target: SpPex13
# Assay: as above
# Procedure, shortened: as §1
row,Binder,SPOT peptide array binding signal intensity
1,IFLRISINFPLNYPN,1640

# Target: SpRvs167
# Assay: as above
# Procedure, shortened: as §1
row,Binder,SPOT peptide array binding signal intensity
1,IFLRISINFPLNYPN,239

# Target: SpSla1-D1-D2
# Assay: as above
# Procedure, shortened: as §1
row,Binder,SPOT peptide array binding signal intensity
1,IFLRISINFPLNYPN,68

# Target: SpSla1-D3
# Assay: as above
# Procedure, shortened: as §1
row,Binder,SPOT peptide array binding signal intensity
1,IFLRISINFPLNYPN,512
